Compounds with a hit are over-represented: about 21% of the library has one in this group of screens.
Pf growth 96h: Primary qHTS for delayed death inhibitors of the malarial parasite plastid, 96 hour incubation; AID 504834, 2011; actives 6.9% (n = 320,000); P. falciparum luciferase reporter growth, 96 h; Potency, µM (highest dose often 28.7 µM), most hits filed as inhibitors
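P. falciparum expressing integrated firefly luciferase, in erythrocytes at 2% hematocrit, 0.05% parasitemia, incubated with compounds 96 h at 37 C, 5% CO2. Growth inhibition read as loss of luminescence; two-generation exposure targets delayed-death apicoplast inhibitors.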
Shiga inhibitor: A qHTS for Small Molecule Inhibitors of Shiga Toxin | Vero cells, Shiga toxin protein synthesis inhibition reporter | AID 2315, 2010 | actives 9.2% (n = 290,000) | inhibition, % at 38.7 µM; in the data active = inhibition mostly above about 28%, no sharp cut-off; inactive = mostly below about 43%
Pf growth 48h: Primary qHTS for delayed death inhibitors of the malarial parasite plastid, 48 hour incubation; actives 5.9% (n = 310,000); P. falciparum luciferase growth in erythrocytes, 48 h; Potency, µM (top dose mostly 28.7 µM), usual class: inhibitors
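Read-out is firefly luciferase luminescence from an integrated reporter in P. falciparum, so falling signal marks reduced parasite growth. Infected erythrocytes were at 2% hematocrit and 0.1% parasitemia (final) in Albumax-supplemented RPMI 1640.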
Cycloheximide cs: Cycloheximide Counterscreen for Small Molecule Inhibitors of Shiga Toxin; cell reporter, cycloheximide protein synthesis inhibition counterscreen; max response, %; actives 12% (n = 300,000); AID 2314, 2010; in the data active = max response mostly above about 13%, no sharp cut-off; inactive = mostly below about 14%; also: read at 38.3 µM for the half of the compounds with a filed dose
Numbers stand for hits; 0 = inactive; ? = inconclusive; - = no result given; [ ] = remark or other dose. Unless noted, calls follow the shape of the dose curve; as a rule, active = well fitted inhibition curve with a large enough effect; inconclusive = small, poorly fitted or top-dose-only effect, or another doubt; inactive = no such curve, though single readings can be large or run the other way.

SMILES | Pf growth 96h | Shiga inhibitor | Pf growth 48h | Cycloheximide cs
O=C(c1ccccc1)N1CCN(c2ccc(N3CCOCC3)nn2)CC1 | 0 | - | ? | -
Cc1ccc(-c2nc(NC(=O)c3cc(C(C)(C)C)nn3C)sc2C)cc1Cl | 2.08µM | 0 | 1.85µM | 0
O=C(CSc1ccc(Cl)cc1)NCC1CCCO1 (stereo not drawn) | 0 | 0 | - | 17
C/C(=N\Nc1cccc(C(=O)O)c1)c1cc2ccccc2o1 | 0 | 198 | 0 | 71
O=C(CCC(=O)N1CCOCC1)NCc1cccc(C(F)(F)F)c1 | 0 | - | ? | -
COc1ccc(C(=O)CNc2ccccc2Br)cc1 | ? | 73.7 | 0 | 41.1
CCOC(=O)N1CCN(S(=O)(=O)c2c[nH]c(C(=O)OC)c2)CC1 | 0 | 0 | 0 | 0
O=C(N=C1SCC(=O)N1c1ccccc1Cl)c1ccco1 | 0 | 104.2 | 0 | 29.6
Cc1noc(C)c1S(=O)(=O)N(CC(=O)NC1CCC(C)CC1)c1ccc(C(C)C)cc1 (stereo not drawn) | ? | 0 | 10µM | 0
CCN(CC)S(=O)(=O)c1cc(NC(=O)c2cc([N+](=O)[O-])ccc2N2CCOCC2)ccc1C | ? | 0 | ? | 0
CCc1ccc2c(c1)cc(CN(C(=S)Nc1cccc(C)c1)C1CC1)c1nnnn12 | 2.3µM | 0 | ? | 0
N=c1c(C(=O)NCc2ccccc2)cc2c(=O)n3ccccc3nc2n1CCCN1CCOCC1 | 0 | 0 | 5.9µM | 0
CCN(CC)c1ccc(NC(=O)c2cc3ccccc3o2)c(C)c1 | 0 | 59 | 0 | 26
Cc1ccc(S(=O)(=O)NCc2ccccc2)cc1C(=O)NC(C)c1ccc(S(N)(=O)=O)cc1 (stereo not drawn) | 0 | - | ? | -
CC1(C)CC(=O)C2=C(C1)N=C1c3ccccc3C(=O)C1C2c1ccc(Cl)cc1 (stereo not drawn) | ? | 0 | ? | 0
CCN(CC(=O)Nc1ccc(Br)cc1)C(=O)Cc1cccc(F)c1 | 0 | 0 | 0 | 0
CC(C)COc1ncnc2c1sc1nc3c(cc12)COC(C)(C)C3 | 0 | 21 | 0 | 0
Cc1cc(NC(=O)CSc2nnc(-c3c[nH]c4ccccc34)n2-c2ccc(F)cc2)no1 | 0 | 0 | 0 | 0
COCCNC(=S)N1CCN(c2nc3ccccc3s2)CC1 | 0 | 0 | 0 | 32.1
COc1ccc(-c2cc3c(=O)n(CC(=O)NCc4cccnc4)ncn3n2)cc1 | 14.7µM | 37.1 | 0 | 27.5
CCN(CC)CCNC(=O)c1[nH]c2ccc(OCc3ccccc3)cc2c1C | 0 | 0 | ? | 0
CCCCOCC1CN(c2ccccc2)C(=O)CS1 (stereo not drawn) | - | 0 | 0 | 0
COCCn1c(=O)[nH]c2cc(C(=O)N3CCN(c4cccc(C)c4C)CC3)ccc2c1=O | ? | 0 | 0 | 0
Cc1ccc(N/C=C2/Sc3ccccc3NC2=O)cc1 | 0 | 70.2 | 0 | 45.2
COc1ccccc1C1(CC(=O)N2CCCCC2)CCOC(C(C)C)C1 (stereo not drawn) | 15µM | 0 | - | 0
SMILES | Pf growth 96h | Shiga inhibitor | Pf growth 48h | Cycloheximide cs
O=C(OCC(=O)N1CCc2ccccc21)c1ccc[n+]([O-])c1 | ? | 0 | 0 | 0
Nc1c(C(=O)Nc2cccc(F)c2)nnn1-c1cccc(C(F)(F)F)c1 | ? | 59.5 | 0 | 18.5
CC(Cl)OC(=O)Nc1cccc2cccnc12 (stereo not drawn) | - | 0 | - | 0
O=C(NNc1cccc(Cl)n1)Nc1ccccc1F | 0[5.75 µM] | 0 | 0 | 0
Cc1ccc(-c2[nH]ncc2CNCCc2cnn(-c3ccccc3)c2)cc1C | ? | 0 | 13µM | 0
C=CCn1c(-c2csc(-c3ccc(OC)c(OC)c3)n2)n[nH]c1=S | ? | 0 | 0 | 0
O=C(CCC(=O)c1ccccc1)NC1CCCN(Cc2ccccc2F)C1 (stereo not drawn) | ? | 0 | 0 | 0
NC(=O)[C@H]1CC2(CC(c3cccc(NC(=O)COc4ccc(Cl)cc4)c3)=NO2)CN1C(=O)C(c1ccccc1)c1ccccc1 (stereo partly drawn) | ? | 0 | 13µM | 0
Nc1c2c(nc3sc4c(c13)CCCCC4)CCCC2 | 0 | 137 | ? | 62
CN1CCN(C2Cc3ccccc3Sc3ccc(Cl)cc32)CC1 (stereo not drawn) | 16.9µM | - | 13.1µM | -
Cn1cc(C[C@H](C(=O)O)N2C(=O)c3ccc(C(=O)O)cc3C2=O)c2ccccc21 | ? | 0 | ? | 0
Cc1ccc(/C=N\Nc2cn[nH]c(=O)c2Cl)cc1 | - | 0 | 0 | 38
COc1ccc(CCNC(=O)c2coc3ccccc3c2=O)cc1OC | ? | 0 | ? | 0
Cc1ccc(NC(=O)c2ccccc2Br)cc1S(=O)(=O)N(C)C | ? | 0 | ? | 0
Cc1nn2c(N3CCN(C)CC3)cc(C(C)(C)C)nc2c1-c1ccccc1 | 3.29µM | 0 | ? | 0
CCN(CC)c1ccc(NC(=O)CCS(=O)(=O)c2ccc(Br)cc2)c(C)c1 | 0 | 0 | 0 | 0
CCOc1ccccc1N(C(=O)Nc1ccc(Cl)cc1)C1=NC(C)CS1 (stereo not drawn) | 0 | 82.3 | 0 | 24.6
O=C(CN(Cc1cccs1)C(=O)CSc1nnc(COc2ccccc2)o1)NC1CCCCC1 | 0 | 0 | 13µM | 0
CCOc1ccc(-c2cc(NC(=O)Cn3ncc4c3-c3ccccc3OC4)on2)cc1OCC | ? | 0 | - | 0
CCC1CCc2c(sc(NC(=O)c3cnccn3)c2C(N)=O)C1 (stereo not drawn) | 0 | - | 0 | 0
Fc1ccc(CN2C3=NCCN3c3ccccc32)cc1 | 0 | 0 | 0 | 0
COc1ccc(C2=Nn3c(nnc3-c3cccc(OC)c3OC)SC2)c(OC)c1 | - | 0 | - | 0
O=[N+]([O-])c1ccc(S(=O)(=O)N2CCN=C2SCc2cccnc2)cc1 | 0 | 0 | 0 | 0
COc1cc(C(C(=O)NC(C)(C)C)N(Cc2ccccc2)C(=O)c2cnccn2)cc(OC)c1OC (stereo not drawn) | ? | 0 | 0 | 0
CC1(C)CC(=O)C2=C(C1)N1C(=C(C#N)C2c2ccc(Cl)cc2)N=C(N)c2ccccc21 (stereo not drawn) | 13.1µM | 0 | ? | 0
SMILES | Pf growth 96h | Shiga inhibitor | Pf growth 48h | Cycloheximide cs
COC(=O)c1ccc2c(=O)n(CCCN3CCCC3=O)c(=S)[nH]c2c1 | 0 | 0 | 11.7µM | 0
O=C(CSc1nc(SCC(=O)NCc2ccccc2)n(-c2ccccc2)n1)NCc1ccccc1 | 9.3µM | 0 | - | 0
Cc1cc(=O)oc2cc(NC(=O)c3cc([N+](=O)[O-])ccc3N3CCOCC3)ccc12 | ? | 0 | 0 | 0
CCn1nc(C)c(C2C(C#N)=C(N)OC3=C2C(=O)CCC3)c1C (stereo not drawn) | 0 | 0 | 0 | 0
C=CCN(CC=C)C(=O)c1ccc(OC2CCN(Cc3ccccn3)CC2)cc1 | ? | 0 | 0 | 0
CC1(C)OC2CC3C4CC(F)C5=CC(=O)C=CC5(C)C4(F)C(O)CC3(C)C2(C(=O)CO)O1 (stereo not drawn) | 5.86µM | 0 | ? | 0
O=C(CNC(=O)c1ccc(Cl)cc1)NC(CO)c1ccccc1 (stereo not drawn) | 0 | 0 | 0 | 0
O=C(Nc1cccc(Cl)c1Cl)C1CC(=O)N(c2ccc(Br)cc2)C1 (stereo not drawn) | 10µM | 0 | 0 | 0
O=C(O)c1cn(C2CC2)c2cc(N3CCN(S(=O)(=O)c4ccc5c(c4)OCCO5)CC3)c(F)cc2c1=O | ? | 0 | ? | 0
CCCc1c(OCC(O)COc2ccc3c(=O)cc(C(=O)O)oc3c2CCC)ccc(C(C)=O)c1O (stereo not drawn) | - | 0 | - | 0
N#C/C(=C\c1ccc(Sc2ccccc2)o1)c1nc2ccccc2[nH]1 | 1.04µM | 126.8 | ? | 41.5
CCOC(=O)C1CCCN(C/C=C/c2ccccc2)C1 (stereo not drawn) | ? | 0 | 0 | 0
COc1ccc(CCn2c(=N)c(S(=O)(=O)c3ccc(Cl)cc3)cc3c(=O)n4ccccc4nc32)cc1 | 2.6µM | 0 | 4.7µM | 0
COc1cc(Cl)ccc1OCc1cc(C(=O)N(C)CCc2cnn(C)c2)no1 | ? | 115 | 0 | 64
CC(C)(C)NC(=O)CN(CCN1CCOCC1)C(=O)CNS(=O)(=O)c1ccccc1 | 0 | 0 | 0 | 0
COc1cc(C(=O)Nc2ccc3c(c2)N(C(=O)CCN(C)C)c2ccccc2CC3)cc(OC)c1OC | 9.3µM | 0 | 10µM | 0
Cc1ccc(OCC(=O)NC(=S)Nc2cccc(C)n2)cc1 | 0 | 0 | 0 | 0

Bioassay records as filed in PubChem BioAssay.
